# Test results as given in publication PMC5540273 (PLoS ONE, 2017).
# Where two headings read alike, the source gives them in different places.
# Legend:
# Conditions in all cases: n = 1
# FLT3 = test system: FLT3
# FLT4 = test system: FLT4
# FRK = test system: FRK
# FYN = test system: FYN
# GAK = test system: GAK
# GCN2(Kin.Dom.2,S808G) = test system: T1, GCN2(Kin.Dom.2,S808G)
# T1 construct: gene EIF2AK4
# GRK1 = test system: GRK1
# GRK2 = test system: T2, GRK2
# T2 construct: gene ADRBK1
# GRK3 = test system: T3, GRK3
# T3 construct: gene ADRBK2
# GRK4 = test system: GRK4
# GRK7 = test system: GRK7
# GSK3A = test system: GSK3A
# GSK3B = test system: GSK3B
# HASPIN = test system: T4, HASPIN
# T4 construct: gene GSG2
# HCK = test system: HCK
# HIPK1 = test system: HIPK1
# HIPK2 = test system: HIPK2
# HIPK3 = test system: HIPK3
# HIPK4 = test system: HIPK4
# HPK1 = test system: HPK1
# [1] = concentration: 1 μM, replicates: in singlicate
# 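Further: KINOMEscan kinase panel screen.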
structure (smiles),measurement,setting,value
Cn1cncc1-c1ccc2ncnc(Nc3ccc(OCc4ccccc4)cc3)c2c1 [GW320571],%Inh,FLT3; [1],62%
same,%Inh,FLT4; [1],6%
same,%Inh,FRK; [1],8%
same,%Inh,FYN; [1],12%
same,%Inh,GAK; [1],0%
same,%Inh,"GCN2(Kin.Dom.2,S808G); [1]",0%
same,%Inh,GRK1; [1],8%
same,%Inh,GRK2; [1],7%
same,%Inh,GRK3; [1],0%
same,%Inh,GRK4; [1],0%
same,%Inh,GRK7; [1],0%
same,%Inh,GSK3A; [1],0%
same,%Inh,GSK3B; [1],4%
same,%Inh,HASPIN; [1],10%
same,%Inh,HCK; [1],0%
same,%Inh,HIPK1; [1],41%
same,%Inh,HIPK2; [1],49%
same,%Inh,HIPK3; [1],51%
same,%Inh,HIPK4; [1],13%
same,%Inh,HPK1; [1],32%
CN1C(=O)C(Nc2ccc(Cl)c(C(=O)O)c2)=C(c2ccc(Cl)cc2)C1=O [SB-404290],%Inh,FLT3; [1],0%
same,%Inh,FLT4; [1],0%
same,%Inh,FRK; [1],0%
same,%Inh,FYN; [1],0%
same,%Inh,GAK; [1],14%
same,%Inh,"GCN2(Kin.Dom.2,S808G); [1]",9%
same,%Inh,GRK1; [1],12%
same,%Inh,GRK2; [1],0%
same,%Inh,GRK3; [1],4%
same,%Inh,GRK4; [1],19%
same,%Inh,GRK7; [1],0%
same,%Inh,GSK3A; [1],6%
same,%Inh,GSK3B; [1],33%
same,%Inh,HASPIN; [1],21%
same,%Inh,HCK; [1],17%
same,%Inh,HIPK1; [1],19%
same,%Inh,HIPK2; [1],8%
same,%Inh,HIPK3; [1],34%
same,%Inh,HIPK4; [1],11%
same,%Inh,HPK1; [1],0%
Cc1ccc(NC(=O)Nc2cccc(C(F)(F)F)c2)cc1 [GSK955403],%Inh,FLT3; 1 µM,59%
same,%Inh,FLT4; 1 µM,12%
same,%Inh,FRK; 1 µM,0%
same,%Inh,FYN; 1 µM,0%
same,%Inh,GAK; 1 µM,0%
same,%Inh,"GCN2(Kin.Dom.2,S808G); 1 µM",0%
same,%Inh,GRK1; 1 µM,2%
same,%Inh,GRK2; 1 µM,0%
same,%Inh,GRK3; 1 µM,0%
same,%Inh,GRK4; 1 µM,0%
same,%Inh,GRK7; 1 µM,10%
same,%Inh,GSK3A; 1 µM,0%
same,%Inh,GSK3B; 1 µM,0%
same,%Inh,HASPIN; 1 µM,12%
same,%Inh,HCK; 1 µM,0%
same,%Inh,HIPK1; 1 µM,8%
same,%Inh,HIPK2; 1 µM,0%
same,%Inh,HIPK3; 1 µM,0%
same,%Inh,HIPK4; 1 µM,0%
same,%Inh,HPK1; 1 µM,0%
Cc1cc(-c2ccc3c(c2)CC[C@@H](N[C@@H](C)c2ccccc2)C3)cnc1N.Cl [GW412617],%Inh,FLT3; [1],27%
same,%Inh,FLT4; [1],22%
same,%Inh,FRK; [1],19%
same,%Inh,FYN; [1],27%
same,%Inh,GAK; [1],33%
same,%Inh,"GCN2(Kin.Dom.2,S808G); [1]",26%
same,%Inh,GRK1; [1],0%
same,%Inh,GRK2; [1],0%
same,%Inh,GRK3; [1],17%
same,%Inh,GRK4; [1],0%
same,%Inh,GRK7; [1],0%
same,%Inh,GSK3A; [1],0%
same,%Inh,GSK3B; [1],6%
same,%Inh,HASPIN; [1],0%
same,%Inh,HCK; [1],0%
same,%Inh,HIPK1; [1],0%
same,%Inh,HIPK2; [1],6%
same,%Inh,HIPK3; [1],12%
same,%Inh,HIPK4; [1],6%
same,%Inh,HPK1; [1],55%
Cc1c(Cn2ccn3c(=O)cc(N4CCOCC4)nc23)cccc1C(F)(F)F [GSK2289044],%Inh,FLT3; [1],0%
same,%Inh,FLT4; [1],0%
same,%Inh,FRK; [1],0%
same,%Inh,FYN; [1],30%
same,%Inh,GAK; [1],10%
same,%Inh,"GCN2(Kin.Dom.2,S808G); [1]",0%
same,%Inh,GRK1; [1],0%
same,%Inh,GRK2; [1],0%
same,%Inh,GRK3; [1],0%
same,%Inh,GRK4; [1],0%
same,%Inh,GRK7; [1],0%
same,%Inh,GSK3A; [1],1%
same,%Inh,GSK3B; [1],8%
same,%Inh,HASPIN; [1],0%
same,%Inh,HCK; [1],0%
same,%Inh,HIPK1; [1],0%
same,%Inh,HIPK2; [1],0%
same,%Inh,HIPK3; [1],24%
same,%Inh,HIPK4; [1],0%
same,%Inh,HPK1; [1],15%
Cn1ccc2ncnc(Oc3cccc(C(=O)Nc4ccccc4)c3)c21,%Inh,FLT3; [1],17%
same,%Inh,FLT4; [1],0%
same,%Inh,FRK; [1],27%
same,%Inh,FYN; [1],8%
same,%Inh,GAK; [1],0%
same,%Inh,"GCN2(Kin.Dom.2,S808G); [1]",14%
same,%Inh,GRK1; [1],0%
same,%Inh,GRK2; [1],0%
same,%Inh,GRK3; [1],8%
same,%Inh,GRK4; [1],3%
same,%Inh,GRK7; [1],21%
same,%Inh,GSK3A; [1],24%
same,%Inh,GSK3B; [1],2%
same,%Inh,HASPIN; [1],37%
same,%Inh,HCK; [1],8%
same,%Inh,HIPK1; [1],0%
same,%Inh,HIPK2; [1],30%
same,%Inh,HIPK3; [1],5%
same,%Inh,HIPK4; [1],0%
same,%Inh,HPK1; [1],2%
COc1ccc(Nc2nccc(-c3cccc(NC(=O)c4cc5cc(F)ccc5[nH]4)c3)n2)cc1 [GSK1229782],%Inh,FLT3; [1],39%
same,%Inh,FLT4; [1],0%
same,%Inh,FRK; [1],40%
same,%Inh,FYN; [1],31%
same,%Inh,GAK; [1],49%
same,%Inh,"GCN2(Kin.Dom.2,S808G); [1]",4%
same,%Inh,GRK1; [1],0%
same,%Inh,GRK2; [1],0%
same,%Inh,GRK3; [1],45%
same,%Inh,GRK4; [1],0%
same,%Inh,GRK7; [1],0%
same,%Inh,GSK3A; [1],31%
same,%Inh,GSK3B; [1],0%
same,%Inh,HASPIN; [1],39%
same,%Inh,HCK; [1],0%
same,%Inh,HIPK1; [1],0%
same,%Inh,HIPK2; [1],46%
same,%Inh,HIPK3; [1],0%
same,%Inh,HIPK4; [1],36%
same,%Inh,HPK1; [1],65%
Cc1ccccc1-n1cnc2c(N)ncnc21 [SKF-97510],%Inh,FLT3; [1],0%
same,%Inh,FLT4; [1],0%
same,%Inh,FRK; [1],0%
same,%Inh,FYN; [1],8%
same,%Inh,GAK; [1],0%
same,%Inh,"GCN2(Kin.Dom.2,S808G); [1]",0%
same,%Inh,GRK1; [1],0%
same,%Inh,GRK2; [1],0%
same,%Inh,GRK3; [1],0%
same,%Inh,GRK4; [1],0%
same,%Inh,GRK7; [1],0%
same,%Inh,GSK3A; [1],1%
same,%Inh,GSK3B; [1],0%
same,%Inh,HASPIN; [1],0%
same,%Inh,HCK; [1],0%
same,%Inh,HIPK1; [1],0%
same,%Inh,HIPK2; [1],0%
same,%Inh,HIPK3; [1],0%
same,%Inh,HIPK4; [1],0%
same,%Inh,HPK1; [1],0%
